Here are results for 7 compounds from PubChem BioAssay (EPA / NIEHS).

The source made the active and inactive calls. Rule for the calls: active = hit-call score of the fitted dose curve at least 0.9, where 1 is the maximum; inactive = score below 0.9.

Experiment [1] can be described thus: ATG_E_Box_CIS: Attagene CIS-FACTORIAL HepG2 Assay for human Enhancer Box (E-box) (AID 2282936). As to conditions: HepG2 E-box cis-reporter transcription, actives raise or lower the signal. The gist of the method:
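Cells: HepG2 (human liver), transient MRTU transfection. Exposure 24 h. RNA → oligo(dT) RT → PCR → 6-FAM label → HpaI → CE. Activity fitted both directions relative to DMSO.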

Experiment [2] can be described thus: ATG_M_61_CIS: Attagene CIS-FACTORIAL HepG2 Assay for M61 Transcription Factor (Internal Marker) (AID 2282937). As to conditions: HepG2 Attagene CIS-FACTORIAL M61 internal marker reporter; actives raise or lower the signal. The gist of the method:
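Using transiently transfected HepG2 liver cells, reporter transcript levels were assessed 24 h post-dosing by RT-PCR and capillary electrophoresis. Changes in either direction were fitted relative to DMSO controls.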

Experiment [3] is described as follows: ATG_EGR_CIS: Attagene CIS-FACTORIAL HepG2 Assay for human Early Growth Response 1 (EGR1) (AID 2282938). As to conditions: HepG2 Attagene CIS-FACTORIAL EGR reporter mRNA; actives raise or lower the signal. The gist of the method: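 Fluorescent capillary-electrophoresis signal of reporter cDNA fragments serves as read-out. HepG2 cells bear transiently transfected cis-promoter reporter units and are exposed 24 h; gain- or loss-of-signal is fitted against DMSO.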

Experiment [4] can be described thus: ATG_M_19_CIS: Attagene CIS-FACTORIAL HepG2 Assay for M19 Transcription Factor (Internal Marker) (AID 2282939). As to conditions: HepG2 Attagene CIS-FACTORIAL M19 internal marker reporter; actives raise or lower the signal. The gist of the method: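 Readout: fluorescent reporter-transcript fragments by capillary electrophoresis after RT-PCR. Human HepG2 liver cells carried transfected MRTU constructs reporting endogenous transcription-factor activity; exposure 24 h. Gain or loss of signal fitted relative to DMSO.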

Experiment [5] can be described thus: ATG_ERE_CIS: Attagene CIS-FACTORIAL HepG2 Assay for Estrogen Response Element (ERE) (AID 2282940). As to conditions: HepG2 ERE cis-reporter, Attagene RNA transcript; actives raise or lower the signal. The gist of the method:
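Readout: reporter mRNA induction by RT-PCR, FAM-labelled primer extension, HpaI digestion and capillary electrophoresis, 24 h after dosing transfected HepG2 cells. Endogenous transcription factors act on cis-element-regulated reporters. Gain or loss fitted against DMSO.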

Experiment [6] can be described thus: ATG_Ets_CIS: Attagene CIS-FACTORIAL HepG2 Assay for human Erythroblast Transformation Specific (ETS) (AID 2282941). As to conditions: HepG2 ETS cis-reporter transcription, actives raise or lower the signal. The gist of the method:
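After transient cis-reporter transfection, HepG2 cells receive test chemical for 24 h. Reporter mRNA levels, measured by RT-PCR and capillary electrophoresis fluorescence, are analysed bidirectionally relative to the DMSO baseline.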

The target of experiment [7] is Hepatocyte nuclear factor 3-beta (Homo sapiens) (UniProt Q9Y261). Briefly: ATG_FoxA2_CIS: Attagene CIS-FACTORIAL HepG2 Assay for human Forkhead box A2 (FOXA2) (AID 2282942). As to conditions: HepG2 cis-reporter transcription factor activity, 24 h; actives raise or lower the signal. The gist of the method:
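Fluorescence signal of reporter cDNA fragments, separated by capillary electrophoresis, reflects endogenous transcription factor activity in transfected HepG2 after 24 h. Both increases and decreases fitted against DMSO.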

Experiment [8] is described as follows: ATG_FoxO_CIS: Attagene CIS-FACTORIAL HepG2 Assay for human Forkhead box O (FoxO) (AID 2282943). As to conditions: HepG2 Attagene cis-reporter, FoxO element, mRNA; actives raise or lower the signal. The gist of the method: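 Human hepatoma HepG2 cells carry transiently introduced reporter transcription units controlled by cis promoter elements. Chemical treatment lasted 24 h, and mRNA signal was compared with DMSO.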

Experiment [9] can be described thus: ATG_GATA_CIS: Attagene CIS-FACTORIAL HepG2 Assay for human GATA Binding Protein (AID 2282944). As to conditions: HepG2 GATA cis-element reporter, Attagene multiplex mRNA; actives raise or lower the signal. The gist of the method: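 Read-out: fluorescent reporter mRNA fragments resolved by capillary electrophoresis after RT-PCR. Human liver HepG2 cells carried transiently transfected cis-regulated reporter constructs; chemicals incubated 24 h; gain or loss of signal fitted relative to DMSO.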

The nature of experiment [10]: ATG_GLI_CIS: Attagene CIS-FACTORIAL HepG2 Assay for human Zinc Finger Protein GLI1 (AID 2282945). As to conditions: HepG2, Attagene cis-factorial reporter mRNA, GLI element; actives raise or lower the signal. The gist of the method:
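Bidirectional curve fits relative to DMSO, using reporter mRNA levels from RT-PCR plus capillary electrophoresis. Cells were HepG2 transiently carrying cis-regulated reporter constructs, harvested 24 h after dosing.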

Experiment [11] in a line: ATG_GRE_CIS: Attagene CIS-FACTORIAL HepG2 Assay for human Glucocorticoid Response Elements (GRE) (AID 2282947). As to conditions: HepG2 GRE cis-reporter, Attagene multiplex mRNA; actives raise or lower the signal. The gist of the method: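 Transient MRTU transfection of human HepG2 liver cells; cis-regulated reporters report endogenous factors. 24 h dosing → RNA isolation → RT-PCR → 6-FAM primer extension → HpaI cut → CE fragment analysis. Bidirectional fit, DMSO negative control.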

Experiment [12] is described as follows: ATG_M_32_CIS: Attagene CIS-FACTORIAL HepG2 Assay for M32 Transcription Factor (Internal Marker) (AID 2282949).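 Note: background control marker of the multiplexed CIS panel rather than a real target.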 As to conditions: HepG2 Attagene cis-factorial M32 reporter, mRNA; actives raise or lower the signal. The gist of the method:
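HepG2 cells transiently transfected with multiplexed cis-regulated reporter units, dosed 24 h. Reporter mRNA quantified by RT-PCR, 6-FAM labelling, HpaI digestion and capillary electrophoresis; bidirectional fit vs DMSO.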

Experiment [13] in a line: ATG_M_06_CIS: Attagene CIS-FACTORIAL HepG2 Assay for M06 Transcription Factor (Internal Marker) (AID 2282950). As to conditions: HepG2 Attagene CIS-FACTORIAL M06 internal marker reporter; actives raise or lower the signal. The gist of the method:
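Terse: HepG2, transient MRTU transfection (FuGene 6), 24 h dosing; total RNA, oligo(dT) RT, PCR, FAM label, HpaI cut, capillary electrophoresis; bidirectional fit vs DMSO baseline; background-control endpoint.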

Experiment [14] concerns the target Hypoxia-inducible factor 1-alpha (Homo sapiens) (UniProt Q16665). Briefly: ATG_HIF1a_CIS: Attagene CIS-FACTORIAL HepG2 Assay for human Hypoxia Inducible Factor 1 (HIF1A) (AID 2282951). As to conditions: HepG2 Attagene cis-factorial HIF1a reporter transcription; actives raise or lower the signal. The gist of the method: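 Endogenous-TF cis reporter readout, human HepG2 cells, 24 h incubation; mRNA detected via RT-PCR and capillary electrophoresis fluorescence; DMSO-normalised bidirectional fitting.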

Experiment [15] concerns the target Hepatocyte nuclear factor 6 (Homo sapiens) (UniProt Q9UBC0). Briefly: ATG_HNF6_CIS: Attagene CIS-FACTORIAL HepG2 Assay for human Hepatocyte Nuclear Factor 6 (HNF6) (AID 2282952). As to conditions: HepG2 Attagene cis-factorial HNF6 reporter transcription; actives raise or lower the signal. The gist of the method: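 HepG2 cells transiently transfected with cis-element-driven multiple reporter transcription units, dosed 24 h; reporter mRNA quantified by RT-PCR, FAM primer extension, HpaI digestion and capillary electrophoresis; bidirectional fit versus DMSO baseline.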

The target of experiment [16] is Heat shock factor protein 1 (Homo sapiens) (UniProt Q00613). Briefly: ATG_HSE_CIS: Attagene CIS-FACTORIAL HepG2 Assay for human Heat Shock Transcription Factor 1 (HSE) (AID 2282953). As to conditions: HepG2 HSE cis-reporter, Attagene RNA transcription; actives raise or lower the signal. The gist of the method:
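Read-out: fluorescence of reporter-specific RT-PCR fragments separated by capillary electrophoresis. HepG2 carrying transfected cis-element reporter units; 24 h dosing; activity fitted in both directions relative to DMSO baseline.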

Experiment [17] is described as follows: ATG_MRE_CIS: Attagene CIS-FACTORIAL HepG2 Assay for human Metal Responsive Element (MRE) (AID 2282954). As to conditions: HepG2 MRE cis-reporter transcription, Attagene multiplex; actives raise or lower the signal. The gist of the method: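 Transient MRTU transfection of HepG2 (FuGene 6); 24 h dosing; total RNA → oligo(dT) RT, PCR, 6-FAM primer extension, HpaI cut, CE. Bidirectional fit vs DMSO.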

Experiment [18] is described as follows: ATG_ISRE_CIS: Attagene CIS-FACTORIAL HepG2 Assay for human Interferon Regulatory Factor 1 (IRF1) binding to an Interferon-Stimulated Response Element (ISRE) (AID 2282948). As to conditions: HepG2 ISRE cis-reporter (Attagene), mRNA transcription readout; actives raise or lower the signal. The gist of the method:
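Quantitation relies on labelled RT-PCR fragments separated by capillary electrophoresis. Human HepG2 cells bearing cis-promoter reporter constructs were treated 24 h; DMSO served as baseline for bidirectional fitting.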

Experiment [19] addresses Bile acid receptor (Homo sapiens) (UniProt Q96RI1). The experiment in a line: ATG_IR1_CIS: Attagene CIS-FACTORIAL HepG2 Assay for human Nuclear Receptor Subfamily 1 Group H Member 4 (NR1H4), IR1 submotif (AID 2282946). As to conditions: IR1 reporter transcription, actives raise or lower the signal. The gist of the method:
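Cells (human HepG2) carry transiently transfected cis-promoter reporter transcription units. Compounds are incubated 24 h, total RNA is reverse-transcribed and amplified, and labelled fragments are resolved by capillary electrophoresis. Curves use DMSO as baseline.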

Chain of Hepatocyte nuclear factor 6 (Homo sapiens) (Q9UBC0 whole entry, looked up): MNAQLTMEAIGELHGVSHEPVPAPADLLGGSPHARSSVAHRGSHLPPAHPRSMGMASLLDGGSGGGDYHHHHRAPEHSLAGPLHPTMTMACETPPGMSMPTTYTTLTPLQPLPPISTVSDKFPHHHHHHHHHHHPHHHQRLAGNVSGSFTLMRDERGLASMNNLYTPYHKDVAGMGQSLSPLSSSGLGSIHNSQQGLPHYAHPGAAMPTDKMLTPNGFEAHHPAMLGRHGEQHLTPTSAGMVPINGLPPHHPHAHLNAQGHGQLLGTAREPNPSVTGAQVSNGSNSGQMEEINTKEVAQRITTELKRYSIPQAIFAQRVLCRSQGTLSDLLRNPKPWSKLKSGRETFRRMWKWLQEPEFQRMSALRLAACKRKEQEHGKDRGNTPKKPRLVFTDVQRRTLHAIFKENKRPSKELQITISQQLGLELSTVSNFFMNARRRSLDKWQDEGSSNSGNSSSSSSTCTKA
Chain of Hypoxia-inducible factor 1-alpha (Homo sapiens) (Q16665 whole entry, looked up): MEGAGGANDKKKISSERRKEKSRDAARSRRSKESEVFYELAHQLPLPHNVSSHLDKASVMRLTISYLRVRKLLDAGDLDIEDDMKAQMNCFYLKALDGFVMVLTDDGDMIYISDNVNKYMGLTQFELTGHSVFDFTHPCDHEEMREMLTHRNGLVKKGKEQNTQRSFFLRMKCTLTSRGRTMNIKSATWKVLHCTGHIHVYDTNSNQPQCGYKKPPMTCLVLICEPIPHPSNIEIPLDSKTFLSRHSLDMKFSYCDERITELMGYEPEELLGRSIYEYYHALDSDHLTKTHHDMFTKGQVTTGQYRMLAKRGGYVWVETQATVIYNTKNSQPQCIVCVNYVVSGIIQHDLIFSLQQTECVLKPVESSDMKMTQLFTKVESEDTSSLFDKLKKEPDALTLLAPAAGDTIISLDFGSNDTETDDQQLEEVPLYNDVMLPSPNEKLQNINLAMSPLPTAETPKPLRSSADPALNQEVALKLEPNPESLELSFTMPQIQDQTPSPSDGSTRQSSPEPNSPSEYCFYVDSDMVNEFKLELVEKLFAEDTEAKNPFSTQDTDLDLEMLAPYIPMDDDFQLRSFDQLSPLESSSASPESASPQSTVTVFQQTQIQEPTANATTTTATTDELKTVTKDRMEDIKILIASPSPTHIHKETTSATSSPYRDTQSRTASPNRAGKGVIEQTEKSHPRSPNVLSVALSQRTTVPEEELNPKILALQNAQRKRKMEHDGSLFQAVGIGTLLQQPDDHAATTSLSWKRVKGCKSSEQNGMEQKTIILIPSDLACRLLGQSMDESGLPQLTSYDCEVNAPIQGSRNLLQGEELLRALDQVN
Chain of Heat shock factor protein 1 (Homo sapiens) (Q00613 whole entry, looked up, the tested form may be a part): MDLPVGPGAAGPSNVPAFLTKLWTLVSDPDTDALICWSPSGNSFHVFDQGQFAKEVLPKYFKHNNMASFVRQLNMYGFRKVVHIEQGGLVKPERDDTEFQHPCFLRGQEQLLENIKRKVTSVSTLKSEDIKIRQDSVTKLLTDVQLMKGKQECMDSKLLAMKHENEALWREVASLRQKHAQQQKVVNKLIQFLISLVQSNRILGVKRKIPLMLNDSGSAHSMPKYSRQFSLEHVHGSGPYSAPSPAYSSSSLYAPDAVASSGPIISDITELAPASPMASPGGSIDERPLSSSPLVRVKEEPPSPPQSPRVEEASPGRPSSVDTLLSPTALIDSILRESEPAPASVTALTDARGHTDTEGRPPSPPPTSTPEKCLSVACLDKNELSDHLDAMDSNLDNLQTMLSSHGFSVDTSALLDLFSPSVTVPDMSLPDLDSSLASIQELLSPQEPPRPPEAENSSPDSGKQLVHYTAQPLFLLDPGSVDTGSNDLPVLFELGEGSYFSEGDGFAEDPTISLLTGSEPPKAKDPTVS
Chain of Hepatocyte nuclear factor 3-beta (Homo sapiens) (Q9Y261 whole entry, looked up, the tested form may be a part): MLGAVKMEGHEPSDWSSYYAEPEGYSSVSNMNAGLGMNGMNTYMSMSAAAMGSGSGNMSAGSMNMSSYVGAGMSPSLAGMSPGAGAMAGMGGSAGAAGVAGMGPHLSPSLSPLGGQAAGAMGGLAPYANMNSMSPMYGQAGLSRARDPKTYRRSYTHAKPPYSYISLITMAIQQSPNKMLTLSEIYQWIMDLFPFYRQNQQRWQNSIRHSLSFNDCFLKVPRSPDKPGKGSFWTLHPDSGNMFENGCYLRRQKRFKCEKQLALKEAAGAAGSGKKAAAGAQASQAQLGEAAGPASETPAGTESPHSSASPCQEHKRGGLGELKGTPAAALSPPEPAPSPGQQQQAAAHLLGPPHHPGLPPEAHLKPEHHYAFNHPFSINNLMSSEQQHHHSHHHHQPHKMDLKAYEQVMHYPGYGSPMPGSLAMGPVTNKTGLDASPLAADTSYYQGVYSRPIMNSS
Chain of Bile acid receptor (Homo sapiens) (Q96RI1 whole entry, looked up, the tested form may be a part): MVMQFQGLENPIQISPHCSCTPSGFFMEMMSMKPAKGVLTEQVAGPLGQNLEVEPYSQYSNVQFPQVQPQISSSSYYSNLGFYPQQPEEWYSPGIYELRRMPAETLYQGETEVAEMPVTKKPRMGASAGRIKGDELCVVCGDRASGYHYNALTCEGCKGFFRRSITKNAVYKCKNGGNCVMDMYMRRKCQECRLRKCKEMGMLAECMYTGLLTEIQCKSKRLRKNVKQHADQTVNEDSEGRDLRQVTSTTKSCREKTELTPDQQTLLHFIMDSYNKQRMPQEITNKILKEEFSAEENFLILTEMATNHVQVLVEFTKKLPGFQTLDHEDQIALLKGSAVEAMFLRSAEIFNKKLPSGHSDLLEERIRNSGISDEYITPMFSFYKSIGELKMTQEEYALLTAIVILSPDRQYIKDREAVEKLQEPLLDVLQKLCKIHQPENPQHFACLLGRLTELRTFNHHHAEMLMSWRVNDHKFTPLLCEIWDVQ

Consider `CC(C)(c1ccccc1)c1ccc(Nc2ccc(C(C)(C)c3ccccc3)cc2)cc1`, for which the result in experiment [1], in [2], in [3], in [4], in experiment [5] and in experiment [6] was inactive. The call in experiment [7], in experiment [8], in [9], in [10], in experiment [11] and in experiment [12] was inactive. Further, the compound was called inactive in experiment [13], in [14], in experiment [15], in experiment [16] and in [17].
In the case of `CC(=O)OCCc1ccccc1`, the outcome in experiment [1], in experiment [2], in [3], in experiment [4], in experiment [5] and in experiment [6] was inactive. Also, the compound was called inactive in experiment [7], in experiment [9], in [10], in experiment [18], in experiment [13] and in experiment [14]. In addition, the call in experiment [15], in experiment [16] and in [17] was inactive.
For `C=C(C)OC(C)=O`, the outcome in [1], in experiment [2], in [3], in experiment [4], in experiment [5] and in experiment [6] was inactive. For the same compound, the call in experiment [7], in experiment [8], in experiment [9], in experiment [10], in experiment [11] and in experiment [18] was inactive. In addition, the result in experiment [13], in experiment [15], in [16] and in experiment [17] was inactive.
As for `O=C1c2ccccc2C(=O)c2cc(S(=O)(=O)O)ccc21`, the outcome in experiment [1], in experiment [2], in experiment [3], in experiment [4], in experiment [5] and in experiment [6] was inactive. The compound was classed as inactive in experiment [7], in [8], in [9], in [10], in experiment [11] and in experiment [18]. Further, the compound was called inactive in experiment [12], in experiment [13], in experiment [14], in experiment [15], in experiment [16] and in experiment [17].
Consider `N#CC1(N)CCCCC1`, for which the result in experiment [1], in [2], in [3], in [4], in experiment [5] and in [6] was inactive. The result in experiment [7], in experiment [9], in experiment [10], in experiment [18], in experiment [13] and in [14] was inactive. For the same compound, the compound was classed as inactive in experiment [15], in [16] and in experiment [17].
As to `CCCCC/C=C\C/C=C\CCCCCCCC(=O)O`, the outcome in experiment [1], in experiment [2], in experiment [4], in experiment [5], in experiment [6] and in experiment [7] was inactive. Further, the compound was called inactive in experiment [9], in experiment [10], in experiment [18], in experiment [12], in [13] and in experiment [15]. The AC50 (commonly the midpoint of the concentration-response curve, whichever way the signal moves) in [3] was 72.5 µM (active); in [19], 76.3 µM (active); in [14] it was 26.6 µM (active); in experiment [16], 150 µM (active); in experiment [17], 149 µM (active).
As for `O=C(O)c1ccc2c(c1)C(=O)OC2=O`, the result in [1], in experiment [2], in experiment [3], in experiment [5], in [6] and in experiment [7] was inactive. Besides, the outcome in experiment [8], in experiment [9], in experiment [10], in experiment [19], in experiment [11] and in experiment [18] was inactive. Also, the compound was classed as inactive in experiment [12], in experiment [13], in experiment [14], in experiment [15], in experiment [16] and in [17].
